Screening data from PubChem BioAssay.
12-LOX inh = inhibitors of human 12S-lipoxygenase ALOX12; P18054; purified 12hLO, xylenol orange hydroperoxide absorbance; Potency, µM (titrated, usually from 108 µM), for the others: at the top dose activity change, negative = inhibition, actives largely listed as inhibitors; hit rate 1.1% among 580,000; AID 1671190; also: % is scaled to controls: 0 for no effect and ±100 for the full control effect
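Purified human 12hLO (150 nM final) in 25 mM Hepes, 0.01% Triton X-100, pH 7.0 was preincubated 15 min at room temperature with compound. Then 40 uM arachidonic acid was added, 30 min. Hydroperoxide was read by Fe-XO absorbance ratio 573/405 nm.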
HP1b binding inh = blocks HP1-beta chromodomain binding to methylated histone tails. AlphaScreen HP1-beta / biotin-H3K9me3 peptide binding. Potency, µM (series often up to 114 µM), for the others: at the highest dose activity change, negative = inhibition, actives largely listed as inhibitors. P83916. hit rate 0.56% among 390,000. AID 540317; also: nearly all actives have a fitted effect of over 70% in size
Target sequence (P83916 whole entry, looked up): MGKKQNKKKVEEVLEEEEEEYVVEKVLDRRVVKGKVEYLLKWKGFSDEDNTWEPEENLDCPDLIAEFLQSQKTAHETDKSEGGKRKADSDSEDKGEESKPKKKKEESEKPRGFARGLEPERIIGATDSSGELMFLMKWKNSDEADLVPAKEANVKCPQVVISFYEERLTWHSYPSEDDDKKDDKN
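AlphaScreen: HP1-beta (50 nM) preformed 30 min with biotin-H3(1-18)K9me3 peptide (50 nM) in PBS pH 7.4, 0.01% Tween-20. Compound added for 30 min at RT, then streptavidin donor/nickel chelate acceptor beads (10 ug/mL) for 30 min.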
G9a inh = inhibitors of human histone lysine methyltransferase G9a; G9a H3K9 monomethylation, AlphaScreen, 2 h; Potency, µM (series often up to 102 µM), for inactives: top-dose activity, negative = inhibition, hits mostly inhibitors; hit rate 8.8% among 350,000; also: % is scaled to controls: 0 for no effect and ±100 for the full control effect; nearly all actives have a fitted effect of over 75% in size
Target sequence (Q96KQ7 913-1193 limits assumed): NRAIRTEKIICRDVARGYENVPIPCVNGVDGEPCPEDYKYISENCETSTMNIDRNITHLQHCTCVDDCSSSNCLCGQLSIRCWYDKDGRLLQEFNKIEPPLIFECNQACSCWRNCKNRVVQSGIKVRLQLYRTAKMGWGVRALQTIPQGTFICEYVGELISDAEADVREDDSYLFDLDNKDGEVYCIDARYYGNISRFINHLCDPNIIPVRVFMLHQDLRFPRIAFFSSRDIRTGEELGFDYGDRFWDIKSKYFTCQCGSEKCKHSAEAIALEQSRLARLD
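Chemiluminescent proximity detection of H3K9 monomethylation, read after 10 min bead incubation in the dark. Reaction: 20 nM G9a, 500 nM biotin-H3K9 peptide, 20 uM SAM cofactor, 2 h, room temperature, following 15 min enzyme-compound preincubation.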
Sfp PPTase inh = inhibitors of Bacillus subtilis Sfp phosphopantetheinyl transferase | Q9F4F7 | Biochemical Sfp PPTase activity, qHTS | Potency, µM, for the others: largest response in the series, negative = inhibition, most hits filed as inhibitors | hit rate 3.5% among 310,000 | AID 1490;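 also: the enzyme is Sfp with the accession as filed and its product quenches rhodamine fluorescence; 0% = enzyme reaction without inhibitor and -100% = no enzyme wells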
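Buffer: 50 mM Hepes-Na pH 7.6, 10 mM MgCl2, 0.01% Nonidet P-40, 0.01% BSA. Enzyme 15 nM, pre-exposed to compound 15 min; substrates then added and fluorescence change tracked over 30 min.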
BAZ2B inh = inhibitors of human BAZ2B bromodomain; Q9UIF8; AlphaScreen BAZ2B-H3K14Ac peptide displacement; Potency, µM (top dose mostly 114 µM), for inactives: at the top dose activity change, negative = inhibition, hits mostly inhibitors; hit rate 4.4% among 360,000; also: % is scaled to controls: 0 for no effect and ±100 for the full control effect; nearly all actives have a fitted effect of over 60% in size
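AlphaScreen luminescence quantifies BAZ2B engagement of H3K14Ac peptide; the protein and biotinylated peptide are both at 50 nM final, buffer PBS pH 7.4 with 0.01% Tween-20, all steps at room temperature.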
JMJD2A Tudor inh = JMJD2A Tudor domain (human) inhibition; O75164; AlphaScreen JMJD2A-Tudor / H3K4me3 peptide binding; Potency, µM (highest dose often 114 µM), inactives show at the highest dose activity change, negative = inhibition, most hits filed as inhibitors; hit rate 4.4% among 390,000; also: % is scaled to controls: 0 for no effect and ±100 for the full control effect; nearly all actives have a fitted effect of over 50% in size
Starred values were filed as active, the others as inactive; ! = not active in a repeat; [ ] = remark or other dose. The list is not random: actives were taken first. Their share in the collection is about 8.7%. Calls follow the shape of the dose curve; as a rule, active = well fitted curve in the direction sought with a large enough effect; inconclusive = small, poorly fitted or top-dose-only effect, or another doubt; inactive = no such curve, though single readings can be large; an effect the other way counts as inactive or inconclusive. Potency is read from the fitted curve at half-maximal effect.

What do the screens show for `COc1ccc(-c2cc(=S)ss2)cc1`?
12-LOX inh: 18µM*!; G9a inh: inconclusive; Sfp PPTase inh: 2%

Results for Cc1ccsc1C(=O)OCC(=O)NC(=O)NC(C)(C)C ?
12-LOX inh: -2%

Results for CCNc1sc(C(C)=O)c(N)c1C#N ?
12-LOX inh: 3.2µM*

Results for COc1ccc(NC(=S)NC(=O)/C=C/c2ccco2)cc1 ?
12-LOX inh: inconclusive; HP1b binding inh: 3%; G9a inh: 22µM*; Sfp PPTase inh: 6%; BAZ2B inh: inconclusive; JMJD2A Tudor inh: -15%

What do the screens show for `CCN(CC(=O)Nc1ccc(N2CCOCC2)cc1)C(=O)c1ccc(C#N)cc1`?
12-LOX inh: 0%; HP1b binding inh: 6%; G9a inh: 45µM*; Sfp PPTase inh: -8%; BAZ2B inh: -9%; JMJD2A Tudor inh: -14%

What do the screens show for `O=C(CNC(=O)c1cc2c(n(-c3ccccc3)c1=O)CCCC2=O)c1ccccc1`?
12-LOX inh: 234%; HP1b binding inh: 20%; Sfp PPTase inh: 17%; BAZ2B inh: -6%; JMJD2A Tudor inh: 3%

Results for Cc1ccc(C(=O)NN2C(=O)c3ccc(S(=O)(=O)c4ccc(C(=O)O)cc4)cc3C2=O)cc1 ?
12-LOX inh: 4%; HP1b binding inh: 3%; G9a inh: inconclusive; Sfp PPTase inh: 5%; BAZ2B inh: -3%; JMJD2A Tudor inh: 16µM*

How did COc1cnc(-c2ccccn2)nc1Sc1ccc(Cl)cc1 do in these assays?
12-LOX inh: -6%; HP1b binding inh: 24%; G9a inh: 23%; Sfp PPTase inh: -2%; BAZ2B inh: -6%; JMJD2A Tudor inh: inconclusive

How did O=C(COc1ccccc1)Nc1sc2c(c1C(=O)NCc1cccnc1)CCCC2 do in these assays?
12-LOX inh: inconclusive; HP1b binding inh: 17%; G9a inh: -5%[59 µM]; Sfp PPTase inh: -25%; BAZ2B inh: 2%; JMJD2A Tudor inh: -24%

What do the screens show for `COc1nccnc1NS(=O)(=O)c1ccc(NC(=S)NC(=O)c2cccnc2)cc1`?
12-LOX inh: -24%; HP1b binding inh: 8%; G9a inh: 50µM*; Sfp PPTase inh: inconclusive; BAZ2B inh: inconclusive; JMJD2A Tudor inh: -13%

How did CC1(C)Cc2c(ccc3ccccc23)/C(=C/C#N)N1 do in these assays?
12-LOX inh: 40µM*; HP1b binding inh: -11%; G9a inh: 50µM*; Sfp PPTase inh: -24%; BAZ2B inh: -12%; JMJD2A Tudor inh: inconclusive

How did O=C(NNS(=O)(=O)c1ccc(F)cc1)c1ccc([N+](=O)[O-])cc1 do in these assays?
HP1b binding inh: 11%; G9a inh: 35%[0.501 µM]; Sfp PPTase inh: -8%; BAZ2B inh: -13%; JMJD2A Tudor inh: -12%

What do the screens show for `COc1cccc(C(=O)/C=C/Nc2ccc(S(=O)(=O)Nc3cc(OC)nc(OC)n3)cc2)c1`?
12-LOX inh: -28%; HP1b binding inh: 16%; G9a inh: 79µM*; Sfp PPTase inh: -5%; BAZ2B inh: inconclusive; JMJD2A Tudor inh: -20%

What do the screens show for `O=C(NCCCc1ccccc1)c1cnc2n(c1=O)CCS2`?
12-LOX inh: -1%; HP1b binding inh: 32%; G9a inh: -10%[12.7 µM]; Sfp PPTase inh: -8%; BAZ2B inh: 16%; JMJD2A Tudor inh: -8%

What do the screens show for `NC(N)=Nc1nc2ccccc2o1`?
12-LOX inh: 2%; HP1b binding inh: 20%[57 µM]; G9a inh: inconclusive; Sfp PPTase inh: -8%; BAZ2B inh: 3%; JMJD2A Tudor inh: 13µM*

What do the screens show for `CCn1c(C)nc2cc(C(=O)NNC(=S)Nc3ccc(F)cc3)ccc21`?
12-LOX inh: -28%; HP1b binding inh: 26%; G9a inh: 45µM*; Sfp PPTase inh: 15%; BAZ2B inh: 0%; JMJD2A Tudor inh: -6%

What do the screens show for `COCc1ccc(C(=O)NC(C)c2ccc(F)c(F)c2)cc1` (stereo unspecified)?
12-LOX inh: -3%
